Test results from PubChem BioAssay (NCI).
The panel holds about 83,000 compounds, 20% with a hit somewhere; the sample as a whole holds those more often.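 96-well plates, one dose, 48 hours. Percent growth reported; active if below 10.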 Values without a mark were called inactive. Activity calls are given as the source filed them.

The compounds below were run on CAKI-1 renal (assay: NCI-60 one-dose screen, 48 h (100 = growth as untreated, 0 = no growth, -100 = all killed)). Settings: 10 µM unless noted.

Structure (SMILES) | growth
COc1ccc2c(c1)C(=O)c1c-2c(=O)n(CCCCCCC(=O)NO)c2ccccc12 | -55.4% (active)
CCC(C)(C)C(=O)O[C@H]1C[C@@H](C)C=C2C=C[C@H](C)[C@H](CC[C@@H]3C[C@@H](O)CC(=O)O3)[C@H]21 | -33.5% (active)
CCC1=C(c2ccc(OC)cc2)C(C)(C)Oc2c1ccc(O)c2CN1CCCC1 | 44.5%
CCCCCCCCCCCCCCCCCC1=NC(C)(C)CN1CCO | -41% (active)
O=C(Nc1ccc(Cl)cc1)Nc1ccc(Nc2nncc3ccccc23)cc1 | 20.6%
COc1cc(C2C=C(c3ccc(C)cc3)Nc3nc(SC)[nH]c(=O)c32)ccc1Oc1ccnc2cc(Cl)ccc12 (centres undefined) | 67.8%
C=C(C[C@@](O)(C(=O)Oc1ccccc1)C(=O)C1CCCCC1)c1ccccc1 | 87.3%
CCCCCCCC1(C)NC(=O)NC1=O (centres undefined) | 105%
COc1ccc(-c2cncn2-c2ccc(-c3nc4cc(OC)c(OC)c(OC)c4s3)cc2)cc1N | 30.4%
CCc1[nH]nc(-c2ccc(OC)cc2)c1-c1ccccc1OCCN(CC)CC | 89%
COc1ncc(-c2ccc3nccc(C#CCN4CCN(S(C)(=O)=O)CC4)c3c2)cc1NS(=O)(=O)c1ccc(F)cc1F | 4.01% (active)
COc1ccc2c(c1)C(=O)c1c-2c(OCCCN(C)C)nc2cc(Br)ccc12 | 69.6%
N#Cc1c(N)[nH]c(S)c1C#N | 98.5%
CC(O)c1nc2c(c(=O)n(C)c(=O)n2C)n1C (centres undefined) | 89.2%
